{"source": "PubChem BioAssay AID1851", "about": "(National Center for Advancing Translational Sciences (NCATS), 2009)", "note": "Among all 16,000 compounds or so, about 4,000 (25%) were called active. About 26% were inconclusive and are not listed. Calls come from the whole dose curve; as a rule, active = well fitted curve in the direction sought with a large enough effect; inconclusive = small, poorly fitted or top-dose-only effect, or effect the other way; inactive = no such curve, though single readings can be large or run the other way. Not all results are given here. % is set by controls: 0 for no effect and ±100 for the full control effect."}
{"biological_target": "Cytochrome P450 2C9 (Homo sapiens) (UniProt P11712)", "sequence (P11712 whole entry, looked up)": "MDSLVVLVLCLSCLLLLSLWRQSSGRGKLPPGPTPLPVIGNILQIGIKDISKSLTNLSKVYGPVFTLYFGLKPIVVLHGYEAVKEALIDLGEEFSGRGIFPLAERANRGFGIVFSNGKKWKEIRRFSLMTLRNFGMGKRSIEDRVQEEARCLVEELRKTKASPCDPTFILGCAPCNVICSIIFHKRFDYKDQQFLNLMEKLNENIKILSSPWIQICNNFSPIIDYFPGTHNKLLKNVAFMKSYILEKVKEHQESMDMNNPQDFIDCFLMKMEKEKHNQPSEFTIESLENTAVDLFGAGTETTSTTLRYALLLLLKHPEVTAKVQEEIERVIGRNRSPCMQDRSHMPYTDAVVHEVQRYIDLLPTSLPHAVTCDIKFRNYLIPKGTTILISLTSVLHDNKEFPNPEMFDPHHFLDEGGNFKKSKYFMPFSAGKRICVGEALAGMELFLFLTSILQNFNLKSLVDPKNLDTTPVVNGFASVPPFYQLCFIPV", "test": "Cytochrome panel assay with activity outcomes", "conditions": "recombinant CYP, pro-luciferin dealkylation, luminescence, p450-cyp2c9; series mostly up to 57.1 µM"}
{"smiles": "N#Cc1cccc(-c2nc(N3CCNCC3)c3ccccc3n2)c1", "activity, negative = inhibition": "11.8% [at 2.29 µM] (inactive)"}
{"smiles": "Cn1c(=O)c2c(nc(N3CCN(c4ccccn4)CC3)n2Cc2ccccc2Cl)n(C)c1=O", "AC50": "3.55 µM (active)"}
{"smiles": "CN1CCC(=C2c3ccccc3C=Cc3ccccc32)CC1", "AC50": "inactive"}
{"smiles": "O=c1c(-c2ccc(F)cc2)nc2cncnc2n1-c1ccccc1", "AC50": "inactive"}
{"smiles": "Cc1ccc(S(=O)(=O)NC(=O)c2cccn2C)cc1", "AC50": "15.8 µM (active)"}
{"smiles": "Cc1ccccc1CS(=O)(=O)Cc1ccc(C(=O)NCc2cccnc2)o1", "AC50": "5.01 µM (active)"}
{"smiles": "Cc1cc(Cl)nc(NC(=O)CSc2ccc(Cl)cc2)n1", "activity, negative = inhibition": "-1.09% [at 11.4 µM] (inactive)"}
{"smiles": "CC(C)NC[C@H](O)c1cc(O)cc(O)c1", "AC50": "inactive"}
{"smiles": "CN1CCC2(CC1)CCN(C(=O)c1ccncc1)CC2", "AC50": "inactive"}
{"smiles": "CCCc1nc2ccccc2c(C(=O)OCC(=O)Nc2cccc(S(=O)(=O)N3CCOCC3)c2)c1CC", "AC50": "14.1 µM (active)"}
{"smiles": "COc1ccc(C(=O)c2ccccc2)c(O)c1", "activity, negative = inhibition": "-18.2% [at 25.6 µM] (inactive)"}
{"smiles": "COc1ccc(-c2cc([C@H](O)[C@@H]3CCCCN3)c3ccccc3n2)cc1", "activity, negative = inhibition": "3.54% [at 11.4 µM] (inactive)"}
{"smiles": "O=C(c1cnccn1)N1CCC[C@@]2(CCN(C(c3ccccc3)c3ccccc3)C2)C1", "AC50": "inactive"}
{"smiles": "O=c1ccc(-c2ccccc2)n[nH]1", "activity, negative = inhibition": "6.17% [at 11.4 µM] (inactive)"}
{"smiles": "CN1CCN(c2ncc3nc(-c4ccc(Cl)cc4)c(=O)n(Cc4cccs4)c3n2)CC1", "AC50": "inactive"}
{"smiles": "Cc1noc(C)c1C(=O)N1CCC[C@@]2(CCN(C(=O)Nc3cccc(F)c3)C2)C1", "AC50": "inactive"}
{"smiles": "CN(C)c1ccc(-c2ccc3ncnc(NCc4ccccc4)c3c2)cc1", "activity, negative = inhibition": "-24.6% [at 2.29 µM] (inactive)"}
{"smiles": "O=C(N/N=C1/C[C@@H](O)[C@@H](O)[C@@H]2[C@@H]3C(=O)N(Cc4ccccc4)C(=O)[C@H]3CC[C@H]12)OCc1ccccc1", "activity, negative = inhibition": "4.61% [at 11.4 µM] (inactive)"}
{"smiles": "CCOC(=O)Cc1csc(NS(=O)(=O)c2ccccc2)n1", "AC50": "5.01 µM (active)"}
{"smiles": "Cc1cnc(CNc2nc(-c3ccc(C(=O)N(C)C)cc3)nc3ccccc23)cn1", "activity, negative = inhibition": "6.85% [at 2.29 µM] (inactive)"}
{"smiles": "C[N+]1(C)CCc2cc3c(cc2[C@@H]1[C@@H]1C(=O)Oc2c1ccc1c2OCO1)OCO3", "AC50": "inactive"}
{"smiles": "COc1ccccc1CCn1c(=O)c(-c2ccc(F)c(F)c2)nc2cncnc21", "AC50": "6.31 µM (active)"}
{"smiles": "Cc1cnc(CNc2ncncc2-c2ccccc2CN(C)C)cn1", "activity, negative = inhibition": "20.8% [at 2.29 µM] (inactive)"}
{"smiles": "Cc1ccc(-n2ccc(=O)c(-c3ccnc(SCc4cccc(Cl)c4)n3)n2)cc1", "AC50": "3.16 µM (active)"}
{"smiles": "CCN1CCN(c2nc3c(c(=O)[nH]c(=O)n3C)n2CCCSc2ncccn2)CC1", "AC50": "inactive"}
{"smiles": "Cc1ccc2nc(NC(=O)CSCC(=O)OCC(=O)c3ccc(Br)cc3)sc2c1", "AC50": "14.1 µM (active)"}
{"smiles": "O=C(NCCN1CCOCC1)c1ccc2ccccc2c1", "AC50": "inactive"}
{"smiles": "CC1CCN(C(=O)CN(C)S(=O)(=O)c2cccc3nsnc23)CC1", "AC50": "inactive"}
{"smiles": "O=C(c1csnn1)N1CCC2(CCCN(Cc3ccccc3)C2)CC1", "AC50": "inactive"}
{"smiles": "COc1ccc(CNc2ncnc3ccc(-c4c(C)noc4C)cc23)c(OC)c1", "activity, negative = inhibition": "-23.3% [at 2.29 µM] (inactive)"}
{"smiles": "O=C(c1ccco1)N1CCC2(CCN(Cc3ccccc3)CC2)CC1", "AC50": "inactive"}
{"smiles": "COc1ccccc1NC(=O)COC(=O)c1ccc(S(=O)(=O)NCc2ccco2)cc1", "AC50": "0.398 µM (active)"}
{"smiles": "COCCCNC(=O)CN(c1ccc(OC)cc1)S(=O)(=O)c1ccc(NC(C)=O)cc1", "AC50": "11.2 µM (active)"}
{"smiles": "COc1cc(C(=O)Nc2cc(C(F)(F)F)ccc2Cl)cc(OC)c1OC", "AC50": "8.91 µM (active)"}
{"smiles": "CCCC[C@H]1C[C@@H]1[C@@H]1N(P(=O)(c2ccccc2)c2ccccc2)[C@](CO)(c2ccccc2)CC12CC2", "AC50": "15.8 µM (active)"}
{"smiles": "CCOC(=O)CCN1C(=O)[C@H]2[C@H]3[C@H](O)[C@H](O)C/C(=N/OC[C@@H](O)COCc4ccco4)[C@H]3CC[C@@H]2C1=O", "activity, negative = inhibition": "10.4% [at 11.4 µM] (inactive)"}
{"smiles": "CC(=O)O[C@H]1C2=CO[C@H](C)[C@H]3[C@H]4C5=C([C@H](O)[C@H]6O[C@@H]6C5=O)[C@H](O[C@H]4C)[C@@]23C(=O)[C@H]2O[C@@H]21", "activity, negative = inhibition": "19.9% [at 11.4 µM] (inactive)"}
{"smiles": "O=C(NNS(=O)(=O)c1ccc(Cl)cc1)C1CCN(Cc2ccccc2)CC1", "AC50": "inactive"}
{"smiles": "O=C1CCCC=C1[C@@H](O)CCOC(c1ccccc1)(c1ccccc1)c1ccccc1", "AC50": "0.794 µM (active)"}
{"smiles": "Cc1noc(C)c1COc1cccc(C(=O)OCC(=O)N2CC(=O)Nc3ccccc32)c1", "AC50": "3.55 µM (active)"}
{"smiles": "Cc1cc2c(nc1C)CCCCN2C[C@H](C)O/N=C\\[C@@H](C)[C@H](OCc1ccccc1)C(C)C", "activity, negative = inhibition": "-8.65% [at 11.4 µM] (inactive)"}
{"smiles": "COC(=O)c1ccc(C(=O)OC)c(NC(=S)N2CCN(c3ccccc3)CC2)c1", "AC50": "6.31 µM (active)"}
{"smiles": "NS(=O)(=O)c1cc2c(cc1C(F)(F)F)N[C@H](Cc1ccccc1)NS2(=O)=O", "activity, negative = inhibition": "-8.84% [at 25.6 µM] (inactive)"}
{"smiles": "CCOC(=O)CNS(=O)(=O)c1cc(-c2nn(C)c(=O)c3ccccc23)ccc1C", "AC50": "0.316 µM (active)"}
{"smiles": "O=C(/C=C/c1ccco1)Nc1ccc(Oc2ccccc2)cc1", "AC50": "5.01 µM (active)"}
{"smiles": "O=C(NNS(=O)(=O)c1ccccc1)c1cccnc1", "activity, negative = inhibition": "2.91% [at 11.4 µM] (inactive)"}
{"smiles": "CN(C)CCCc1cc(C(=O)Nc2ccc(-c3ccncc3)cc2)ccc1O", "AC50": "inactive"}
{"smiles": "CC(C)OCCCN1CN(S(=O)(=O)c2cccc(Cl)c2)c2nc3ccccc3nc21", "AC50": "2.82 µM (active)"}
{"smiles": "Cc1cccc(C(=O)NCN2CCN(c3ccccc3C#N)CC2)c1", "AC50": "inactive"}
{"smiles": "COc1ccccc1-c1nc(Nc2ccncc2)c2ccccc2n1", "activity, negative = inhibition": "-28.7% [at 2.29 µM] (inactive)"}
{"smiles": "CCS(=O)(=O)NCCc1cc2ccc(C)cc2[nH]c1=O", "AC50": "inactive"}
{"smiles": "Cn1cccc1C(=O)N1CCC2(CCN(Cc3ccccc3)CC2)CC1", "AC50": "inactive"}
{"smiles": "COc1cccc([C@H]2Oc3ccc(OC)cc3/C(=N\\O[C@@H]3O[C@H](COC(C)=O)[C@H](OC(C)=O)[C@H](OC(C)=O)[C@H]3OC(C)=O)[C@@H]2O)c1", "activity, negative = inhibition": "-12.6% [at 11.4 µM] (inactive)"}
{"smiles": "CN(C)C(=O)c1ccc(-c2cc(NCc3cccnc3)ncn2)cc1", "activity, negative = inhibition": "17.1% [at 2.29 µM] (inactive)"}
{"smiles": "Cc1ccc(-n2cnc(=O)c3cccnc32)cc1", "AC50": "inactive"}
{"smiles": "CC(Sc1ccc2c(c1)OCCO2)C(=O)Nc1ncc(Cl)cc1Cl", "note": "(stereo unspecified)", "AC50": "3.98 µM (active)"}
{"smiles": "Cc1nnc(-c2cccc(Br)c2)c2cn(-c3ccc(Br)cc3)nc12", "AC50": "2 µM (active)"}
{"smiles": "CCn1c(SCC(=O)Nc2nc3ccc(C)cc3s2)nc2c(c1=O)SC(C)C2", "note": "(stereo unspecified)", "AC50": "3.16 µM (active)"}
{"smiles": "Cc1ccc(NCC(=O)N/N=C\\c2ccc([N+](=O)[O-])o2)cc1", "AC50": "inactive"}
{"smiles": "COc1ccccc1-c1nccc(NCc2cccnc2)n1", "activity, negative = inhibition": "-15.5% [at 2.29 µM] (inactive)"}
{"smiles": "O=c1c(-c2ccccc2)nc2cnc(N3CCNCC3)nc2n1C1CC1", "AC50": "0.158 µM (active)"}
